Reference: PubChem BioAssay (NCATS)
Values joined by “and” are separate entries in the source; they are usually repeats but may differ in a detail not shown here. Equal entries are not always repeated. Results filed as inconclusive are left out. Active and inactive are the calls of the source. Unless noted, the call rests on the fitted dose curve; in most records, active means well fitted curve in the direction sought with a large enough effect; inconclusive means small, poorly fitted or top-dose-only effect, or another doubt; inactive means no such curve, though single readings can be large; an effect the other way counts as inactive or inconclusive. Where a SMILES comes first, the peptide text is derived from it.

Key:
[1] = test system: Zika virus NS2B-NS3 protease; experiment: Primary screen GU AMC qHTS for Zika virus inhibitors (AID 1347154);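 further: 0% = no-inhibitor control and -100% = no-enzyme control; nearly all actives have a fitted effect of over 70% in size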
How it was run: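 Fluorogenic AMC-substrate cleavage by noncovalent NS2B-NS3 protease complex (25 nM, pH 8.0 Tris buffer with Tween 20) followed for 15 minutes at room temperature (~20% conversion). Percent inhibition from ex340/em450 signal change, fitted by 4-parameter Hill equation.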

[2] = Primary qHTS for small molecule stabilizers of the endoplasmic reticulum resident proteome: Secreted ER Calcium Modulated Protein (SERCaMP) assay (AID 1508630); further: on the % scale 0 is the no-effect control and ±100 the full control effect
How it was run: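 GLuc-SERCaMP-expressing SH-SY5Y cells, pretreated 16 h with compound, are challenged with thapsigargin to empty ER calcium stores; after 4 h, coelenterazine is added directly to the medium and luminescence is imaged.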

[3] = AP1 Signaling Pathway (AID 357; active means well fitted curve in either direction with a large enough effect, not every such curve was filed as active;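 further: ME-180 reporter cells stimulated with EGF at its EC50 level; on the % scale 0 is the no-effect control and ±100 the full control effect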)
How it was run: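 Cells are seeded overnight, exposed to compound titrations and an EC50 level of EGF for 5 hours at 37 °C, then loaded with CCF4 dye for 2.5 hours. Beta-lactamase activity under the AP-1 element is read as a blue/green ratio.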

[4] = molecular target: Cytochrome P450 1A2 (Homo sapiens) (UniProt P05177); experiment: p450-cyp1a2 (AID 410; calls by dose curve;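 further: -100% = full effect of reference inhibitor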)
Sequence of Cytochrome P450 1A2 (Homo sapiens) (P05177 whole entry, looked up): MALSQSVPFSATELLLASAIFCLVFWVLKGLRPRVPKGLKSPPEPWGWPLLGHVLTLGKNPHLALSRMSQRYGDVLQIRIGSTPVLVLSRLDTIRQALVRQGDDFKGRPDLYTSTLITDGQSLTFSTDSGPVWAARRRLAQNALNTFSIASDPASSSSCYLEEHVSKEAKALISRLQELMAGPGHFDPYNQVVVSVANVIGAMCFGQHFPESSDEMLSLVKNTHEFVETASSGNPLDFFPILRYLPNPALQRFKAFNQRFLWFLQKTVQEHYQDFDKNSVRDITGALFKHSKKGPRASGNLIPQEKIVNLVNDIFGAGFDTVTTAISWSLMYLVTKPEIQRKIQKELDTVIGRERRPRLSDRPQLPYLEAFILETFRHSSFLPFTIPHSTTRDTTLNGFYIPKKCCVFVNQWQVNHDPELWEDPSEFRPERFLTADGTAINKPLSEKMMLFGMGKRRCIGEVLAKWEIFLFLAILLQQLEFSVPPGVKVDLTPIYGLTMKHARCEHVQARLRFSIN
How it was run: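 Luminescent readout of luciferin formed from Luciferin-ME by human CYP1A2; data normalized against complete inhibition by 57 uM furafylline. Enzyme 20nM, substrate 100uM at Km, 100mM KPO4 buffer, 60 min reaction at room temperature.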

[5] = NFAT Signaling Pathway (AID 444; active means well fitted curve in either direction with a large enough effect, not every such curve was filed as active;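 further: carbachol stimulus at about its EC50 of 1 µM final; on the % scale 0 is the no-effect control and ±100 the full control effect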); details: Jurkat NFAT-bla M1, carbachol, beta-lactamase ratio, 5 h; at 17.2 µM (top of the series)
How it was run: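 Read-out: CCF4 FRET ratio (460 nm/530 nm) after 1 h RT dye loading, used for %activity and AC50 from titration series. Cells: Jurkat NFAT-β-lactamase/M1 line, treated with compound plus 1 uM carbachol for 5 h, 37 °C.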

[6] = Stat Signaling Pathway (AID 446; active means well fitted curve in either direction with a large enough effect, not every such curve was filed as active;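 further: ME-180 cervical cancer cells given 40 pM IL-6 alongside compound; SIE-controlled beta-lactamase reporter measured as 460/530 nm FRET emission ratio; on the % scale 0 is the no-effect control and ±100 the full control effect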)
How it was run: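 IL-6/STAT signaling read in ME-180 cells via an SIE beta-lactamase reporter. Stimulus was 40 pM IL-6 (its AC50) for 5 hrs, so both activation and inhibition register.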

[7] = molecular target: Mitogen-activated protein kinase 10 (Mus musculus) (UniProt Q61831); experiment: JNK3 AlphaScreen Assay (AID 530; active means well fitted curve in either direction with a large enough effect, not every such curve was filed as active)
How it was run: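 Compound titrations were preincubated 15 minutes at room temperature with substrate, antibody and pre-activated JNK3-containing HepG2 lysate. Reactions were started with 10 uM ATP and stopped with EDTA-containing bead buffer for AlphaScreen detection.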

[8] = molecular target: 3',5'-cyclic-AMP phosphodiesterase 4B (Homo sapiens) (UniProt Q07343); experiment: qHTS Assay for Inhibitors of PDE-IV (AID 607; active means well fitted activation curve with a large enough effect in the main read-out, with a control signal flat, not every such curve was filed as active; further: % of control where 0% means no effect)
Sequence of 3',5'-cyclic-AMP phosphodiesterase 4B (Homo sapiens) (Q07343 whole entry, looked up): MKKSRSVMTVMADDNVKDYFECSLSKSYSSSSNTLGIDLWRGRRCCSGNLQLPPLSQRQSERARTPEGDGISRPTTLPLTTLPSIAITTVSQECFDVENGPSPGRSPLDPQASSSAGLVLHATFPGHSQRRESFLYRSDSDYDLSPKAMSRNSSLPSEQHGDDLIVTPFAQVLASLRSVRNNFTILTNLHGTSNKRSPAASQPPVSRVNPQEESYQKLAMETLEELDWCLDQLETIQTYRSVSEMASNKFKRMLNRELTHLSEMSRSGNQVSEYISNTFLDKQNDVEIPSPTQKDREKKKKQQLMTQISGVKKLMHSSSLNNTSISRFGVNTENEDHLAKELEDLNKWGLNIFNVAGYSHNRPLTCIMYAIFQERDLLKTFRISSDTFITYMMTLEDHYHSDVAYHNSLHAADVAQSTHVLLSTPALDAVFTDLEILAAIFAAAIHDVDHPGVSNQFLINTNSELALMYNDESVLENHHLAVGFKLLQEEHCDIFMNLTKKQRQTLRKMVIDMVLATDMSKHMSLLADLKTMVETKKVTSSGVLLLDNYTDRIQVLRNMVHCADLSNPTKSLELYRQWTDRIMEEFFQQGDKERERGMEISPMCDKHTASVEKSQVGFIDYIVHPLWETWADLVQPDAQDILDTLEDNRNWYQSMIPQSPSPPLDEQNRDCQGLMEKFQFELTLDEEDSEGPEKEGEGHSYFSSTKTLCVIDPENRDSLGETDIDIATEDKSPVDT
How it was run: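 Live HEK293 cells with a modified cyclic nucleotide-gated (CNG) channel report intracellular cAMP via membrane-potential dye fluorescence (ex 535/em 590 nm). Endogenous PDE-IV was targeted. Compounds were tested at up to 22.9 uM final; RO 20-1724 100 uM served as control.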

[9] = molecular target: Cytochrome P450 3A4 (Homo sapiens) (UniProt P08684); experiment: qHTS Assay for Activators of Cytochrome P450 3A4 (AID 885); further: nearly all actives have a fitted effect of over 65% in size
Sequence of Cytochrome P450 3A4 (Homo sapiens) (P08684 whole entry, looked up): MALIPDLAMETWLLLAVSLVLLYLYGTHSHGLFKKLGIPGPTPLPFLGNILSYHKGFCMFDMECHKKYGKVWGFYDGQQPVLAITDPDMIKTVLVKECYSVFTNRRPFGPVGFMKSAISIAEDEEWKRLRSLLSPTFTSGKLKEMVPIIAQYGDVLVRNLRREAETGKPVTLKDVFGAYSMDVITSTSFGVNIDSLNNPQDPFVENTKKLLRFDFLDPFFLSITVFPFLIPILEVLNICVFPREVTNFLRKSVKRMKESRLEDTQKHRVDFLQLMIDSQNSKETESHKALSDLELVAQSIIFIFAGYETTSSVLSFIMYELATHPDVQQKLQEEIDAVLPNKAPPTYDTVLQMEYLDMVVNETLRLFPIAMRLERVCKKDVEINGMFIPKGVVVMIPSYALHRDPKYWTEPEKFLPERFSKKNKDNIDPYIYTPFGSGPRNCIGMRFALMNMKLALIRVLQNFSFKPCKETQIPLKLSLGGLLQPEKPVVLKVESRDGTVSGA
How it was run: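 Quantitative HTS format: compounds preincubated with 20nM human CYP3A4 and Luciferin-PPXE substrate at KM, reaction started by NADPH regeneration, stopped after 60 min, luciferase luminescence read 20 min later.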

[10] = molecular target: Cytochrome P450 2D6 (Homo sapiens) (UniProt P10635); experiment: qHTS Assay for Inhibitors and Substrates of Cytochrome P450 2D6 (AID 891); further: potency means the concentration at half of the fitted maximal effect; nearly all actives have a fitted effect of over 60% in size
Sequence of Cytochrome P450 2D6 (Homo sapiens) (P10635 whole entry, looked up): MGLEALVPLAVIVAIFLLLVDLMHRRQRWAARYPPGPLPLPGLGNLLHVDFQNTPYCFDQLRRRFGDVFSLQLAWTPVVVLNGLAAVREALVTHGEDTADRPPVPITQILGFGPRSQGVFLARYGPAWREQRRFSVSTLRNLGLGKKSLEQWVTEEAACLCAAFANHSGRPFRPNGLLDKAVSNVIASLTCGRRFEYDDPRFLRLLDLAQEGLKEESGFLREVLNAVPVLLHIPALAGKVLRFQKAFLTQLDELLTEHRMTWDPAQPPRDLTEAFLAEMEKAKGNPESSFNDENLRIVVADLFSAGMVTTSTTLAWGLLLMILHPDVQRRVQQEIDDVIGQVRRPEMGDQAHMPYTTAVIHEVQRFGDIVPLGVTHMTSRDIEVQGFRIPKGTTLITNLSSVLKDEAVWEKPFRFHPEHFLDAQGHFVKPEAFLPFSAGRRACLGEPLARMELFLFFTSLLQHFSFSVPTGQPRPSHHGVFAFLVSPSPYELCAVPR
How it was run: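 Human CYP2D6 (5 nM) with 30 uM Luciferin-ME EGE (at Km) in 100 mM KPO4, compound preincubated 10 min, then NADPH regeneration system for 60 min at room temperature. Luciferin read by luminescence; normalized to 1.43 uM quinidine.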

[11] = qHTS Assay for Lipid Storage Modulators (AID 1519; calls by dose curve); details: Drosophila S3 cells, BODIPY lipid droplet/cell ratio, laser cytometry, cells loaded with oleic acid
How it was run: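 Cells seeded at 5,000 per well were treated with compounds over a concentration series and loaded with oleic acid (400 uM, as added). Lipid droplet fluorescence (488 nm excitation, 500-530 nm channel) was read by laser-scanning cytometry and normalized to 20 uM Triacsin C.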

[12] = molecular target: Ubiquitin carboxyl-terminal hydrolase 1 (Homo sapiens) (UniProt O94782); experiment: Inhibitors of USP1/UAF1: Pilot qHTS (AID 504865);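 further: rhodamine fluorescence freed from ubiquitin-rhodamine substrate followed over time; top concentration of the series differs between compounds; on the % scale 0 is the no-effect control and ±100 the full control effect; nearly all actives have a fitted effect of over 35% in size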
Sequence of Ubiquitin carboxyl-terminal hydrolase 1 (Homo sapiens) (O94782 whole entry, looked up): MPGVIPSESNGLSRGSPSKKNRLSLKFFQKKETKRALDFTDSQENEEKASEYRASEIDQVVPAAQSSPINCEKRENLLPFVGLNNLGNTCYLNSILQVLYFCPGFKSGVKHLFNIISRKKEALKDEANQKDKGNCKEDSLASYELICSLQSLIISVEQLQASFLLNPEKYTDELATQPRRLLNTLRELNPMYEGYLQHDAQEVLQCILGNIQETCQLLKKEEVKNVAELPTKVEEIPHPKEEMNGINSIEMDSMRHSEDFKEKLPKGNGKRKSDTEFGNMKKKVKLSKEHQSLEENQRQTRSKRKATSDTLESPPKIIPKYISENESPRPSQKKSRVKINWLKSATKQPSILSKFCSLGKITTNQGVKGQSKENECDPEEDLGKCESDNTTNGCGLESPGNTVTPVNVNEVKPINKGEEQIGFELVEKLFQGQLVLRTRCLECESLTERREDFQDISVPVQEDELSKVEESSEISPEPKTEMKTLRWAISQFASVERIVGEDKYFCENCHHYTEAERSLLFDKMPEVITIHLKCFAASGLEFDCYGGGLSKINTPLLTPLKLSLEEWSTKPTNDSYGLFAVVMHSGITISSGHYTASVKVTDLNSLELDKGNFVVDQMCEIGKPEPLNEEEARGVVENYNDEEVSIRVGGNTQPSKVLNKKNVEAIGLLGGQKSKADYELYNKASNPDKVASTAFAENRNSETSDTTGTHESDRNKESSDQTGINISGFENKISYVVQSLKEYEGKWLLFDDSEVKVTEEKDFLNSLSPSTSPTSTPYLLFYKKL
How it was run: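 Enzyme-free wells gave the negative control, while test wells held 1nM USP1/UAF1 preincubated with compound for 15 min at room temperature. Ub-Rho at 150nM final started the reaction, and fluorescence at 480/540 nm was recorded kinetically.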

[13] = molecular target: DNA dC->dU-editing enzyme APOBEC-3G (Homo sapiens) (UniProt Q9HC16); experiment: qHTS for inhibitors of Vif-A3G interactions: Validation (AID 588379); further: 0% is about no effect
Sequence of DNA dC->dU-editing enzyme APOBEC-3G (Homo sapiens) (Q9HC16 whole entry, looked up): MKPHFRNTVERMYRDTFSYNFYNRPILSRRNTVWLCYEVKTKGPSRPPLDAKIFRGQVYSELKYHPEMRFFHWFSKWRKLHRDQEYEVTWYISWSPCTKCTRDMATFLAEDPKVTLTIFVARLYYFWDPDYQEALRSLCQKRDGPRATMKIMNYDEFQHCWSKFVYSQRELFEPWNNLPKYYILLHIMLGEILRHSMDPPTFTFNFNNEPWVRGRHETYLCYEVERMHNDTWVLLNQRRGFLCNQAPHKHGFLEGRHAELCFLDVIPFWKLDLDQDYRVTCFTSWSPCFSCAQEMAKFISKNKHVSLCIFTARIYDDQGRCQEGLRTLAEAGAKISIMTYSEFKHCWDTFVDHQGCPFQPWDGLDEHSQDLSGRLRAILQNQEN
How it was run: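 HeLa cells stably expressing Vif and A3G-eYFP, 700 cells/well, incubated overnight at 37 deg C, then exposed to compound overnight at 37 deg C. Inhibition of Vif-mediated degradation read as increased yellow fluorescence (Ex 488/Em 500-530) by laser-scanning cytometry.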

[14] = molecular target: Glucocorticoid receptor (Homo sapiens) (UniProt P04150); experiment: GR-GFP Redistribution (AID 450;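 active means compounds whose dose series gives a full or clear partial fitted curve of increased nuclear translocation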; further: potency means the concentration at half of the fitted maximal effect); details: U2OS GR-GFP nuclear translocation, laser cytometry, 2 h
Sequence of Glucocorticoid receptor (Homo sapiens) (P04150 whole entry, looked up, the tested form may be a part): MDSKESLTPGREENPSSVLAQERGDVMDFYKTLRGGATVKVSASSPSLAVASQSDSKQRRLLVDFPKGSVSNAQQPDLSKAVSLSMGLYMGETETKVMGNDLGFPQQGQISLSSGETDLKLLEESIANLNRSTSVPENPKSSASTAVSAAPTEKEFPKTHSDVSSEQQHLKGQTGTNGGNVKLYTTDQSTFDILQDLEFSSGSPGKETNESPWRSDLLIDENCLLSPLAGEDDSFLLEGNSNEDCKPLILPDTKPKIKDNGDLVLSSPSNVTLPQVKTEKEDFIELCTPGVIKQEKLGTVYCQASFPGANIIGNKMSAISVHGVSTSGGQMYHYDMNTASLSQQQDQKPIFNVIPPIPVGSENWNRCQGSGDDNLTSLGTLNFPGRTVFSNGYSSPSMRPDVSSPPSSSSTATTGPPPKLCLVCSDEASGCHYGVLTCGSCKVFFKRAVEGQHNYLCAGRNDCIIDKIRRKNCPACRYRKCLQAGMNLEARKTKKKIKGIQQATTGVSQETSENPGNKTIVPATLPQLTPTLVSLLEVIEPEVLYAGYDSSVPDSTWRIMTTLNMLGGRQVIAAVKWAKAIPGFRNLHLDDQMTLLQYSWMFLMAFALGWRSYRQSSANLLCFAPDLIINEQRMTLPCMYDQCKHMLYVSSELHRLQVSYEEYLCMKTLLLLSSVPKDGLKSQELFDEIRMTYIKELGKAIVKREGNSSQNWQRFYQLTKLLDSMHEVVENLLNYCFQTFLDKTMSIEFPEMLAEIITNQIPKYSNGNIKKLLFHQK

[15] = molecular target: Glucocorticoid receptor (Homo sapiens) (UniProt P04150); experiment: GR-EFC Redistribution (AID 451; calls by dose curve; further: potency means the concentration at half of the fitted maximal effect); details: CHO-K1 GR-EFC translocation, beta-gal luminescence, 2 h
How it was run: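 Translocation of GR-ED fusion to nuclear EA restores b-gal, read by luminescence after 1 h room-temperature detection. Engineered CHO-K1 biosensor cells, 1,000/well, exposed 2 h at 37 C to titrations up to 46 uM final.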

[16] = molecular target: Cytochrome P450 2C19 (Homo sapiens) (UniProt P33261); experiment: qHTS Assay for Inhibitors and Substrates of Cytochrome P450 2C19 (AID 899); further: potency means the concentration at half of the fitted maximal effect; nearly all actives have a fitted effect of over 60% in size
Sequence of Cytochrome P450 2C19 (Homo sapiens) (P33261 whole entry, looked up): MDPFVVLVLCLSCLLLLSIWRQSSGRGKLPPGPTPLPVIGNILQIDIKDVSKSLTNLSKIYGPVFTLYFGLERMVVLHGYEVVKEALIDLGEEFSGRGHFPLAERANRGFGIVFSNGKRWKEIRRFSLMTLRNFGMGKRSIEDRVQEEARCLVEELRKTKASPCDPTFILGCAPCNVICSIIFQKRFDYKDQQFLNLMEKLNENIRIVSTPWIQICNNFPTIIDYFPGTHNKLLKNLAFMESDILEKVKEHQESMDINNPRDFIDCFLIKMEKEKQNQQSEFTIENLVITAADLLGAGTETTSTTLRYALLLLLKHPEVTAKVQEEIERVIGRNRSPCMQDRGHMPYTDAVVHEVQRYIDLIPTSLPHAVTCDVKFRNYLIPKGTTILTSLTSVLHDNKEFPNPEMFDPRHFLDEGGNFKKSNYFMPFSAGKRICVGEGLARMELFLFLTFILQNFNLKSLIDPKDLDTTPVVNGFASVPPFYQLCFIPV
How it was run: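 5nM enzyme + 10uM Luciferin-H EGE (=KM), 50mM KPO4; cpd pin-transferred, 10 min 37C; NADPH regen, 60 min 37C; stopped w/ luciferin detection reagent, 20 min; luminescence. Normalized to 57uM ketoconazole (AC100).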

CC(C)C[C@H](NC(=O)[C@H](Cc1ccccc1)NC(=O)CNC(=O)[C@H](CS)N(C(=O)[C@@H](N)Cc1ccc(O)cc1)C(C)(C)C)C(=O)N([C@H](C(=O)O)[C@H](C)O)C(C)(C)C (HELM PEPTIDE1{Y.[CC(C)(C)N([C@@H](CS)C(=O)[*:2])[*:1]].G.F.L.[C[C@H](O)[C@@H](C(=O)O)N(C(C)(C)C)[*:1]]}$$$$V2.0)
inactive: activity change, negative = inhibition [1] 12.2% [at 6.83 µM] | activity change, negative = inhibition [2] -10.6% [at 3.88 µM]

C[C@]12N[C@@H](Cc3ccccc31)c1ccccc12
inactive: outcome [3] | Potency [4] | activity change, negative = inhibition [5] -0.0371% and -7.29% | outcome [6] | outcome [7] | Potency [8] | Potency [9] | activity change, negative = inhibition ([11]; at 25.7 µM (top of the series)) 1.12% and -0.257% | activity change, negative = inhibition ([11]; at 57.5 µM (top of the series)) 2.32% and -0.0802% | Potency [12] | Potency [13] | Potency [1] | Potency [2]
11.5% [middle of 4 runs]: max response ([11]; measured here: cell count channel max response)
active: Potency [10] 79.4 nM and 5.01 µM
12.1% [middle of 4 runs]: max response ([11]; measured here: lipid channel max response)

CC[C@H](C)[C@H](NC(=O)[C@H](CCCN=C(N)N)NC(=O)[C@H](CCCN=C(N)N)NC(=O)[C@H](CC(C)C)NC(=O)[C@H](Cc1ccccc1)NC(=O)CNC(=O)CNC(=O)[C@@H](N)Cc1ccc(O)cc1)C(=O)N[C@@H](CCCN=C(N)N)C(=O)N1CCC[C@H]1C(=O)N[C@@H](CCCCN)C(=O)N[C@@H](CC(C)C)C(=O)N[C@@H](CCCCN)C(=O)O
inactive: activity change, negative = inhibition [1] 3.59% [at 6.83 µM] | activity change, negative = inhibition [2] -25.4% [at 3.88 µM]

COc1ccc(C[C@H]2NC[C@H](O)[C@@H]2OC(C)=O)cc1
inactive: Potency [4] | Potency [14] > 46 µM | Potency [15] > 46 µM | Potency [8] | Potency [12] | Potency [13] | Potency [1] | Potency [2]
active: Potency [10] 7.94 µM | Potency [16] 3.16 µM
